Shown are actives, neighbours in structure and some others; about 5.4% of the full set was active somewhere.
15-hLO-2 inh: qHTS Assay for Inhibitors of 15-hLO-2 (15-human lipoxygenase 2) | purified 15hLO-2, xylenol orange hydroperoxide absorbance | Potency, µM (titrated, usually from 57.1 µM), without a hit: at the top dose activity change, negative = inhibition, actives largely listed as inhibitors | 0.56% of 110,000 active; further: potency means the concentration at half of the fitted maximal effect; nearly all actives have a fitted effect of over 60% in size
Target sequence (O15296 whole entry, looked up): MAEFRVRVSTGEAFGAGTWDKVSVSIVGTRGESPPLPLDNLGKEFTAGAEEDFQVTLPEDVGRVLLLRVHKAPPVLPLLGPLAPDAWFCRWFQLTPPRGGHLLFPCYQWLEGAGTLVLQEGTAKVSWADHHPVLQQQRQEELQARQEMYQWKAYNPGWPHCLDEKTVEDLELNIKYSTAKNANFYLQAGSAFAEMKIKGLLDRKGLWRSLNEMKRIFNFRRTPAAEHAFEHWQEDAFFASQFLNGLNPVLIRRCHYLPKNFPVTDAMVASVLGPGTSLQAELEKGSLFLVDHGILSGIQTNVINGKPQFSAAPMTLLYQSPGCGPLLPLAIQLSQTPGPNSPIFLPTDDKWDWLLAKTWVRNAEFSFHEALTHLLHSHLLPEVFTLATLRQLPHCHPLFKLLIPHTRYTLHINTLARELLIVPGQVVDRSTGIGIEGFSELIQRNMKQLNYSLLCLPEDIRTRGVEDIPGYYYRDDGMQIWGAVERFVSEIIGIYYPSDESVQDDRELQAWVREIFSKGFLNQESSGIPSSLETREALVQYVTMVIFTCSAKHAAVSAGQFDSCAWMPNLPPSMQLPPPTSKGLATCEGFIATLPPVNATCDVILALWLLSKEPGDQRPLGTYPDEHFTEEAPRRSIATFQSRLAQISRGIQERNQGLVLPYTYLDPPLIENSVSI
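Enzyme 50 nM, AA 45 uM, 25 mM Hepes pH 7.5 + 0.01% Triton X-100; cpd preinc 15 min RT, rxn 90 min RT; stop/detect with 200 uM XO + 300 uM Fe(II) in 50 mM H2SO4, 30 min; A573/A405.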
PNC inhibitor: High Content Assay for Compounds that inhibit the Assembly of the Perinucleolar Compartment. PC3M PTB-GFP, PNC prevalence imaging, 16 h; stronger effect = lower value. activity change (PNC), negative = inhibition, % at 10 µM. 3.1% of 140,000 active. AID 2417, 2010;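 active means readout at or below -70, meaning at least 70% loss of cells showing the perinucleolar compartment, a nuclear body marking cancer cells; inconclusive means readout between -30 and a set limit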;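 further: plate controls were DMSO wells for no effect and camptothecin positive control wells for full effect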
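Read-out is percentage of cells bearing a perinucleolar compartment, from automated 20x imaging of fixed, Hoechst-stained PC3M PTB-GFP cells. Cells were seeded 4 h, then exposed 16 h to compound (23 nl of library stock) in duplicate plates.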
IMPase Li cell: qHTS Assay for Identifying the Cell-Membrane Permeable IMPase Inhibitors: Potentiation with Lithium; 0.35% of 210,000 active; AID 1457, 2008; CHO-M1 cells, IP1 TR-FRET (IP-One), carbachol + lithium; Potency, µM (top dose mostly 59.4 µM), for the others: top-dose activity, negative = IMPase inhibition, most hits filed as inhibitors;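 further: IP1 builds up when IMPase is blocked and the TR-FRET signal falls; potency means the concentration at half of the fitted maximal effect; plate controls were basal vehicle for no effect and high inhibitor control for full effect; nearly all actives have a fitted effect of over 50% in size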
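CHO cells stably expressing M1 receptor (2000/well, cultured 16–30 h) treated 30 min at 37C with compound plus low lithium. Cytosolic IP1 by TR-FRET (665/620 ratio and 620 channel) after 10 min lysis; AC50 by Hill fit.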
HPGD block: qHTS Assay for Inhibitors of HPGD (15-Hydroxyprostaglandin Dehydrogenase). 15-hydroxyprostaglandin dehydrogenase [NAD(+)] (Homo sapiens), P15428. purified HPGD, NADH fluorescence kinetic, PGE2 substrate. Potency, µM, without a hit: top-dose activity change, negative = inhibition, actives largely listed as inhibitors. 4.3% of 150,000 active. AID 894, 2007; active means well fitted inhibition curve with a large enough effect, not every such curve was filed as active; inconclusive means small, poorly fitted or top-dose-only effect, or another doubt; inactive means no such curve, though single readings can be large or run the other way; further: potency means the concentration at half of the fitted maximal effect
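NADH formation kinetics: reaction with 30 uM PGE2 and 1 mM NAD+ (final), 20 nM enzyme, Tris-HCl pH 8 with Tween 20, after 15 min compound preincubation at room temperature. Fluorescence change, last versus first of five reads.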
ALOX12 inhib: qHTS Assay for Inhibitors of 12-hLO (12-human lipoxygenase); Polyunsaturated fatty acid lipoxygenase ALOX12 (Homo sapiens), P18054; purified 12-hLO, xylenol orange hydroperoxide absorbance; Potency, µM (top dose mostly 57.1 µM), for the others: at the highest dose activity change, negative = inhibition, usual class: inhibitors; 0.12% of 150,000 active; AID 1452, 2008; further: potency means the concentration at half of the fitted maximal effect; nearly all actives have a fitted effect of over 55% in size
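150 nM 12hLO, 25 mM Hepes pH 7.0 + 0.01% Triton X-100; cpd preinc 15 min RT; 40 uM arachidonic acid, 30 min RT; Fe-XO 30 min; A573/A405 ratio as read-out.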
IMPase cell inh: qHTS Assay for Identifying the Cell-Membrane Permeable IMPase Inhibitors; inhibition (IP1 accumulation), % at 46.1 µM; CHO-M1 cells, IP1 accumulation, HTRF TR-FRET ratio; 120,000 tested, under 10 active; Inositol monophosphatase 1 (Rattus norvegicus), P97697; AID 901, 2007; active means well fitted curve in the direction sought with a large enough effect in the signal ratio, not every such curve was filed as active; inconclusive means small, poorly fitted or top-dose-only effect, or a change in a side signal; inactive means no such curve, though single readings can be large or run the other way; the % refers to the signal ratio;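 further: cells stimulated with carbachol in lithium chloride buffer; plate controls were DMSO basal wells for no effect and reference inhibitor wells for full effect; higher means more IMPase inhibition seen as more IP1 and lower FRET ratio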
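Seeded CHO-M1 cells were dosed with compound at up to 46 uM, stimulated with carbachol for 30 min, then lysed in IP-One detection reagents. Higher IP1 lowers the TR-FRET signal.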
* hit, by the source's call; ? = inconclusive; . = not tested or not shown; [ ] = remark or other dose. Unless noted, the call rests on the fitted dose curve; in most records, active means well fitted curve in the direction sought with a large enough effect; inconclusive means small, poorly fitted or top-dose-only effect, or another doubt; inactive means no such curve, though single readings can be large; an effect the other way counts as inactive or inconclusive. Unless noted, on the % scale 0 is the no-effect control and ±100 the full control effect.

SMILES | 15-hLO-2 inh | PNC inhibitor | IMPase Li cell | HPGD block | ALOX12 inhib | IMPase cell inh
C[N+](C)(CC#Cc1ccccc1)CC(=O)c1ccc(Cl)cc1 | . | -90* | 13% | -1% | 0% | .
Fc1cccc(CSc2nc3ncccc3[nH]2)c1 | -9% | 25 | -6%[38.3 µM] | 18µM* | -5% | 8
CCc1nnc(NS(=O)(=O)c2ccc(NC(=S)NC(=O)/C=C/c3ccc(C(C)C)cc3)cc2)s1 | 25µM* | 15 | 4%[38.3 µM] | 25µM* | 16µM* | 10
N#CC(C#N)=C1C=C2C=C(N3CCCCCC3)CCC2CC1 (centres undefined) | . | -134* | 23% | -11% | -21% | .
N#Cc1cc(-c2ccccc2)nn1-c1ccccc1 | 13%[2.29 µM] | 2 | 32%[38.3 µM] | 13µM* | -14% | 21
CCOc1cccc(C(=O)c2ccc(O)c(O)c2O)c1 | ? | . | 38% | 16µM* | ? | .
COc1cccc(OCCNC(=O)CSc2ccc(C(F)(F)F)cc2[N+](=O)[O-])c1 | . | -9 | 5% | -25% | 0% | .
CC(=O)[C@H](CC(C)C)NC(=O)[C@@H](CC(C)C)NC(=O)[C@H](CC(C)C)NC(=O)OCc1ccccc1 | -9% | . | 14% | -2% | -2% | 3
O=C(NCc1ccco1)c1ccc(COc2ccccc2Cl)cc1 | -18% | 57 | 15%[38.3 µM] | 14µM* | 1% | 1
CCOC(=O)c1sc(NC(=O)CCN2CCN(CC)CC2)c(C(=O)OCC)c1C | . | . | 14% | . | . | .
O=c1c(-c2ccc(F)cc2)nc2cnc(N3CCNCC3)nc2n1Cc1ccc(F)cc1 | 54% | . | 23% | . | . | .
CCOC(=O)c1c(C)nn(Cc2cccc(Cl)c2)c1N | -2% | ? | -23%[38.3 µM] | 28µM* | -6% | -4
Cc1cc(C)cc(OCC(=O)Nc2ccc(Cl)c(-c3nc4ncccc4o3)c2)c1 | . | . | . | . | . | -17
O=C(/C=C/c1ccc2c(c1)OCO2)c1cccs1 | -2% | . | 8% | ? | -25% | 9
Oc1ccc(NCc2ccccc2OCc2ccc(Cl)cc2)cc1 | . | . | . | . | . | 25
Cc1cc(C)n2nc(SCC3COc4ccccc4O3)nc2n1 (centres undefined) | -12% | 5 | 6%[38.3 µM] | 7.1µM* | -2% | -5
CO[Si](CCCNCCC[Si](OC)(OC)OC)(OC)OC | -6% | . | -9% | -6% | 2% | .
CCCCN(CC)C(=O)c1cccc(Cl)c1 | -3% | -7 | 39%[38.3 µM] | ? | 0% | 6
C[C@]12CC[C@@H]3c4ccc(O)cc4CC[C@H]3[C@@H]1CC[C@H]2O | -10%[0.0915 µM] | . | 7% | -1% | 0%[0.00818 µM] | .
CCOC(=O)c1c(NC(=O)CSc2nnc(C)s2)sc2c1CCCCC2 | -6% | 114 | 9%[38.3 µM] | -23% | -4% | 5
COc1cc(-c2nc3ccccc3s2)ccc1O | -9% | 10 | -8%[38.3 µM] | ? | -11% | ?
Oc1ccc(/C=N/Nc2ncc(Br)cn2)c(O)c1 | . | 47 | 5% | ? | -4% | .
COc1ccc(CC(=S)N2CCOCC2)cc1F | . | 18 | -7% | -7% | -2% | .
O=C(NCc1ccc2c(c1)OCO2)C1COc2ccccc2O1 (centres undefined) | . | -2 | -3% | 4.5µM* | -4% | -6
COC(=O)c1ccc2c(=O)n(CCN3CCOCC3)c(=S)[nH]c2c1 | 5% | -100* | 13%[38.3 µM] | -6% | -1% | 18
CC(=O)C1=C(C)NC(SCC(=O)c2ccc(Cl)cc2)=C(C#N)C1c1ccco1 (centres undefined) | -13% | 29 | 26%[38.3 µM] | 32µM* | ? | 10
CSc1nc(N)nc(SCC(=O)C(C)(C)C)c1C#N | 13% | 17 | 6%[38.3 µM] | 13µM* | -3% | 3

Source: PubChem (National Center for Advancing Translational Sciences (NCATS))
